Assay [1] in a line: Primary qHTS for small molecule stabilizers of the endoplasmic reticulum resident proteome: Secreted ER Calcium Modulated Protein (SERCaMP) assay (AID 1508630). The essentials:
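GLuc-SERCaMP-expressing SH-SY5Y cells, pretreated 16 h with compound, are challenged with thapsigargin to empty ER calcium stores; after 4 h, coelenterazine is added directly to the medium and luminescence is imaged.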

The nature of assay [2]: A High-Content qHTS Against Drug Library for the Identification of Small Molecules that Inhibit DYT1 Early Onset Primary Dystonia-Associated Cell Pathology (AID 1645839; calls by dose curve; further: potency means the concentration at half of the fitted maximal effect). A digest of the protocol:
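Readout: %pathology, the punctate EGFP-TorsinA distribution from imaging, as the primary channel and cell count as the toxicity counterscreen. HEK293 Flp-In cells expressing delE TorsinA were induced with tetracycline and treated with compound for 48 h.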

The target in assay [3] is Cytochrome P450 2D6 (Homo sapiens) (UniProt P10635). Nature of the assay: Cytochrome P450 family 2 subfamily D member 6 (CYP2D6) small molecule antagonists: luciferase biochemical (cell-free) qHTS assay (AID 1645840; active means well fitted curve in the direction sought with a large enough effect in the repeat runs; an effect the other way counts as inactive or inconclusive; further: nearly all actives have a fitted effect of over 55% in size; further: potency means the concentration at half of the fitted maximal effect). A digest of the protocol:
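P450-Glo luminescent screen: recombinant CYP2D6 enzyme–proluciferin substrate mix preincubated with compound 10 min at room temperature, then NADPH regeneration added for 1 h at room temperature. Detection reagent added for 20 min; luciferin light read as relative luminescence units.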

The target of assay [4] is Cytochrome P450 3A4 (Homo sapiens) (UniProt P08684). Nature of the assay: Cytochrome P450 family 3 subfamily A member 4 (CYP3A4) small molecule antagonists: luciferase qHTS assay (AID 1645841; active means well fitted curve in the direction sought with a large enough effect in the repeat runs; an effect the other way counts as inactive or inconclusive; further: nearly all actives have a fitted effect of over 45% in size). The essentials:
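P450-Glo CYP3A4 enzyme with proluciferin substrate was preincubated with DMSO-dissolved compounds for 10 min at room temperature. NADPH regeneration solution started a 1 h reaction. Detection reagent stopped it, and luminescence was read after 20 min.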

Assay [5] concerns the target Cytochrome P450 2C9 (Homo sapiens) (UniProt P11712). In words: Cytochrome P450 family 2 subfamily C member 9 (CYP2C9) small molecule antagonists: luciferase biochemical (cell-free) qHTS assay (AID 1645842; active means well fitted curve in the direction sought with a large enough effect in the repeat runs; an effect the other way counts as inactive or inconclusive; further: nearly all actives have a fitted effect of over 55% in size; further: potency means the concentration at half of the fitted maximal effect). A digest of the protocol: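 Luminescence, after 20 min with luciferin detection reagent, reflected CYP2C9 turnover during a 1 h NADPH-driven reaction at 37C. Enzyme-substrate mix contained 0.4% bovine serum albumin and was preincubated with compound 10 min at room temperature.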

Assay [6] is described as follows: Primary qHTS for inhibitors of nuclear receptor binding SET domain protein 2 (NSD2) in an isogenic RCH-ACV NSD2 p.E1099K mutant (9B) (AID 1645876). Further: nearly all actives have a fitted effect of over 70% in size. Further: potency means the concentration at half of the fitted maximal effect.
The nature of assay [7]: Primary qHTS for inhibitors of nuclear receptor binding SET domain protein 2 (NSD2) in an RCH-ACV wild type WT cells (2C) (AID 1645877). Further: nearly all actives have a fitted effect of over 70% in size. Further: potency means the concentration at half of the fitted maximal effect.

Records with an inconclusive call do not appear. Unmarked numbers belong to inactive results. The source made the active and inactive calls. Unless noted, the call rests on the fitted dose curve; in most records, active means well fitted curve in the direction sought with a large enough effect; inconclusive means small, poorly fitted or top-dose-only effect, or another doubt; inactive means no such curve, though single readings can be large; an effect the other way counts as inactive or inconclusive.

Chain of Cytochrome P450 2C9 (Homo sapiens) (P11712 whole entry, looked up): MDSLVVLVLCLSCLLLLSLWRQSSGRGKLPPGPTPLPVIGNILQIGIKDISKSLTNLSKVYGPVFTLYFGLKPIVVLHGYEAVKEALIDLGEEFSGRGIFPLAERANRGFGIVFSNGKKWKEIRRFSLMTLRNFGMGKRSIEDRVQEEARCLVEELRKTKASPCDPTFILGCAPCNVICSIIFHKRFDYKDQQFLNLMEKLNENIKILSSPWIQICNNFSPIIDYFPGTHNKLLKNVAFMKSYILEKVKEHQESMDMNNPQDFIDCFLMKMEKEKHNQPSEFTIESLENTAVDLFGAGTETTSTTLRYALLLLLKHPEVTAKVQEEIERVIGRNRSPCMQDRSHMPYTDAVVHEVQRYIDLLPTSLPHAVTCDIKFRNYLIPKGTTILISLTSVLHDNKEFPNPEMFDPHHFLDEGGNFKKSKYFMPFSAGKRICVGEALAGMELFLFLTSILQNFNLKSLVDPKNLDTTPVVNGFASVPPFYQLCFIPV
Chain of Cytochrome P450 3A4 (Homo sapiens) (P08684 whole entry, looked up): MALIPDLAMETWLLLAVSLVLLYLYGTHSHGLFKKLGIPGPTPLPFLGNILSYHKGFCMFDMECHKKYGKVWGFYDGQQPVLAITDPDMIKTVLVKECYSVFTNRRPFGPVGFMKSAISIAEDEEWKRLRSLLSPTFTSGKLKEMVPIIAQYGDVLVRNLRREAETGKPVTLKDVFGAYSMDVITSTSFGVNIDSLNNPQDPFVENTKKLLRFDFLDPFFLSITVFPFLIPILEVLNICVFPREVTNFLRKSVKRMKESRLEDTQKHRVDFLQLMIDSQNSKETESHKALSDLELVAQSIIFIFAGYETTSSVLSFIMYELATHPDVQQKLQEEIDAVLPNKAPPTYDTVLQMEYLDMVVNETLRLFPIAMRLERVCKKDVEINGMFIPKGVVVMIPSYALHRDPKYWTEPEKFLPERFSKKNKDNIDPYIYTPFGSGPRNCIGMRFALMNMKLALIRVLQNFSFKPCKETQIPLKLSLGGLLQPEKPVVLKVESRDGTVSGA
Chain of Cytochrome P450 2D6 (Homo sapiens) (P10635 whole entry, looked up): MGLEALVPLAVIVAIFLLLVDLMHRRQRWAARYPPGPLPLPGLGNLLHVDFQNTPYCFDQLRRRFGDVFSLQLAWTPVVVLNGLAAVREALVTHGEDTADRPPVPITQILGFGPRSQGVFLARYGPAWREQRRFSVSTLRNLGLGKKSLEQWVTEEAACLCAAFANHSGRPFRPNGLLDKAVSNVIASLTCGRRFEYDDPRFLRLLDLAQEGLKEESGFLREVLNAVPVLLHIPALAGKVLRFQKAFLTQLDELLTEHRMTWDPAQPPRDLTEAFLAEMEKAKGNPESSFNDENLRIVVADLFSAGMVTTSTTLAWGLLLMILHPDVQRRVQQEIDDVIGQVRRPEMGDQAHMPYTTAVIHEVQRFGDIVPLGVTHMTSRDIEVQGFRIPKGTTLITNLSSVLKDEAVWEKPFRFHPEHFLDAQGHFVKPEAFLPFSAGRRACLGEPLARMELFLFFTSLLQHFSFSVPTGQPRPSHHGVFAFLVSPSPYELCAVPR

For the compound `COCCOCC(OC)OC`, the Potency entry in assay [1], in assay [2], in assay [3], in assay [4], in assay [5] and in assay [6] was “inactive” throughout. Moreover, the Potency result in assay [7] is “inactive”.

On to `CC1c2ccccc2CN1NC(=O)c1ccc(Cl)c(S(N)(=O)=O)c1` (stereo not drawn), for which the Potency result in assay [1], in assay [2], in assay [3], in assay [4], in assay [5] and in assay [6] was “inactive” each time. In addition, the Potency result in assay [7] is “inactive”.

Consider `OC(CCCN1CCCCC1)(c1ccccc1)c1ccccc1`, for which the Potency entry in assay [1] and in assay [2] was “inactive” each time. Moreover, in assay [3], the Potency is 0.138 µM (active).

Consider `O=C(O)c1ccccc1Nc1cc(Cl)ccc1C(=O)O`, for which the Potency entry in assay [1], in assay [2], in assay [3], in assay [5] and in assay [6] was “inactive” each time.

In the case of `O=C(OCC(O)CO)c1ccccc1Nc1ccnc2c(C(F)(F)F)cccc12` (stereo not drawn), the Potency result in assay [1] and in assay [2] was “inactive” each time. For the same compound, the results for the Potency in assay [3] and in assay [5] were 11 µM (active) and 6.17 µM (active), respectively.

`COc1cc(/C=C/C(N)=O)cc(OC)c1OC`: the Potency result in assay [1], in assay [2], in assay [3] and in assay [5] was “inactive” in each case.

As for `CCOC(=O)N1CCC(n2c(=O)[nH]c3cc(Cl)ccc32)CC1`, the Potency entry in assay [1] and in assay [2] was “inactive” in each case.

Turning to `CCC[C@H](N[C@@H](C)C(=O)N1[C@H](C(=O)O)C[C@@H]2CCCC[C@@H]21)C(=O)OCC`, the Potency result in assay [1], in assay [2], in assay [3] and in assay [5] was “inactive” throughout.

Consider `O=C(O)CCC(=O)OC[C@@H](NC(=O)C(Cl)Cl)[C@H](O)c1ccc([N+](=O)[O-])cc1`, for which the Potency result in assay [1], in assay [2] and in assay [3] was “inactive” throughout.

For the compound `O=C(O)[C@@H](O)[C@H](O)[C@H](O)[C@@H](O)C(=O)O`, the Potency entry in assay [1], in assay [2], in assay [3], in assay [4], in assay [6] and in assay [7] was “inactive” each time.

For the compound `Cc1ccc(Cl)c(OCC(O)CNC(C)(C)C)c1` (stereo not drawn), the Potency result in assay [1], in assay [2], in assay [5] and in assay [6] was “inactive” each time. Further, the Potency in assay [3] was 1.74 µM (active).

Regarding `NS(=O)(=O)c1cc(C(=O)NN2C[C@H]3[C@H]4CCC(C4)[C@H]3C2)ccc1Cl`, the Potency result in assay [1], in assay [2], in assay [3] and in assay [5] was “inactive” each time.

For `O=C(CCOCCOCCOCCOCCC(=O)Nc1c(I)cc(I)c(C(=O)O)c1I)Nc1c(I)cc(I)c(C(=O)O)c1I`, the Potency entry in assay [1], in assay [2], in assay [3], in assay [4], in assay [5] and in assay [6] was “inactive” throughout. For the same compound, the Potency result in assay [7] was “inactive”.

As for `CCNC(=O)NCCCOc1cccc(CN2CCCCC2)c1`, the Potency result in assay [1] and in assay [2] was “inactive” each time.

On to `CC(CC(C#N)(c1ccccc1)C(C)C)N(C)C` (stereo not drawn), for which the Potency entry in assay [1], in assay [2], in assay [5] and in assay [6] was “inactive” throughout. Moreover, in assay [3], the Potency was 8.71 µM (active).

As for `CNC(=O)c1cnn(-c2nc(N)c3ncn([C@@H]4O[C@H](CO)[C@@H](O)[C@H]4O)c3n2)c1`, the Potency entry in assay [1], in assay [2], in assay [3] and in assay [5] was “inactive” each time.

For `CCC(C(=O)NC(=O)NC(C)=O)c1ccccc1` (stereo not drawn), the Potency entry in assay [1], in assay [2], in assay [3], in assay [5], in assay [6] and in assay [7] was “inactive” each time.

For the compound `CCN1CCCC1CN` (stereo not drawn), the Potency result in assay [1], in assay [2], in assay [3], in assay [5], in assay [6] and in assay [7] was “inactive” in each case.

`Cc1c(N)cccc1C(F)(F)F`: the Potency entry in assay [1], in assay [2], in assay [3], in assay [5], in assay [6] and in assay [7] was “inactive” each time.

As for `CN1N=C(C(N)=O)CCC1=O`, the Potency entry in assay [1], in assay [2], in assay [3], in assay [5], in assay [6] and in assay [7] was “inactive” in each case.

Regarding `CN(C)CCN(Cc1ccsc1)c1ccccn1`, the Potency entry in assay [1], in assay [2], in assay [5], in assay [6] and in assay [7] was “inactive” each time. Also, the Potency in assay [3] is 6.92 µM (active).

`Cc1sccc1Br`: the Potency result in assay [1], in assay [2], in assay [3], in assay [5], in assay [6] and in assay [7] was “inactive” in each case.

For `Cc1cccc(OCC(O)CNC(C)(C)C)c1C` (stereo not drawn), the Potency result in assay [1], in assay [2], in assay [5], in assay [6] and in assay [7] was “inactive” in each case. Further, in assay [3], the Potency is 11 µM (active).

For the compound `CC(=O)Oc1ccc(C2(c3ccc(OC(C)=O)cc3)Oc3ccccc3NC2=O)cc1`, the Potency result in assay [1] and in assay [3] was “inactive” each time. The Potency in assay [2] was 12.6 µM (active); in assay [5], 1.74 µM (active); in assay [6], 8.17 µM (active); in assay [7], 10.3 µM (active).

`CN1[C@@H]2CC[C@H]1CC(NC(=O)n1c(=O)[nH]c3ccccc31)C2` (stereo partly drawn): the Potency entry in assay [1], in assay [2], in assay [5], in assay [6] and in assay [7] was “inactive” in each case. In addition, the Potency in assay [3] was 1.55 µM (active).

As to `COCCc1ccccn1`, the Potency entry in assay [1], in assay [2], in assay [3], in assay [5], in assay [6] and in assay [7] was “inactive” throughout.

With `CCN(CC)CC(=O)Nc1c(C)cccc1C(=O)OC`, the Potency entry in assay [1], in assay [2], in assay [3], in assay [5], in assay [6] and in assay [7] was “inactive” in each case.

As to `CC(NC(CCc1ccccc1)C(=O)O)C(=O)N1C(=O)N(C)CC1C(=O)O` (stereo not drawn), the Potency result in assay [1], in assay [2], in assay [3], in assay [5], in assay [6] and in assay [7] was “inactive” each time.

As for `Cc1ccc(/C=N/n2c(-c3ccccc3)csc2=S)cc1`, the Potency result in assay [1], in assay [2], in assay [3], in assay [6] and in assay [7] was “inactive” each time. Further, the Potency in assay [5] is 4.36 µM (active).

On to `O=C1NC(c2ccccc2)(c2ccccc2)C(=O)N1COP(=O)(O)O`, for which the Potency result in assay [1], in assay [2], in assay [3], in assay [5], in assay [6] and in assay [7] was “inactive” throughout.

Regarding `O=[N+]([O-])c1nccn1CO[C@@H](CO)[C@H](O)CO`, the Potency result in assay [1], in assay [2], in assay [3], in assay [5], in assay [6] and in assay [7] was “inactive” in each case.

For the compound `Cn1c(=O)c2c(ncn2CC(=O)O)n(C)c1=O`, the Potency entry in assay [1], in assay [2], in assay [3], in assay [5], in assay [6] and in assay [7] was “inactive” each time.

Source of the values: PubChem BioAssay (NCATS).
